Sampled rows, rich in hits. Any-hit rate of the full collection: about 2.9%.
D3 ag – D3 dopamine receptor (human) agonism; D3R DiscoveRx beta-arrestin cells, luminescence, 90 min; max activation, %; hit rate 0.58% among 410,000; AID 652048; in the data active = max activation above about 30%; note: 0% is about no effect
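Cells at 1500/well, incubated overnight, then treated with pinned compounds (dopamine as control) for 90 min at 37 degrees C. DiscoveRx reagent added for 30 - 60 minutes at room temperature; luminescence read.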
mIDH1 inhibitor – inhibitors of human mutant IDH1 R132H; O75874; IDH1-R132H enzyme, NADPH consumption, diaphorase/resazurin fluorescence; Potency, µM (doses to about 76.6 µM), for inactives: at the highest dose activity change, negative = inhibition, usual class: inhibitors; hit rate 0.093% among 390,000; note: potency is the fitted concentration of half-maximal effect; % is set by controls: 0 for no effect and ±100 for the full control effect; nearly all actives have a fitted effect of over 65% in size
Target sequence (O75874 whole entry R132H, stated change not applied): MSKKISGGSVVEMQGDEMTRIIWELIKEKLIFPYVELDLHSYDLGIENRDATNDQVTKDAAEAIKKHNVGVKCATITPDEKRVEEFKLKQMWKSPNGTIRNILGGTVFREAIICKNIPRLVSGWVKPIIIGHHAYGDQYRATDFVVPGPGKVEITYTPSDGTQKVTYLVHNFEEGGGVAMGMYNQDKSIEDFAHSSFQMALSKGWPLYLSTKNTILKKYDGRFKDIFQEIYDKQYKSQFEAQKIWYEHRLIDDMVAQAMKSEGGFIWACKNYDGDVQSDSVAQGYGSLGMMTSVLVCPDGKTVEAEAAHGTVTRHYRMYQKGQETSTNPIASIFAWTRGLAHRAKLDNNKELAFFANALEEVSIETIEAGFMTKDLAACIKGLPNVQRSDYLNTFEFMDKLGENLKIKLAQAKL
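IDH1-R132H (0.5 ug/mL dispensed) in pH 7.5 Tris buffer was preincubated 30 min with compound, then given a substrate mix of 0.016 mM NADPH and 2 mM alpha-KG for 80 min at room temperature; remaining NADPH was read by diaphorase/resazurin fluorescence.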
Integrin act MD – activators of alpha7 integrin expression for muscular dystrophy. Potency, µM (series often up to 38.3 µM), inactives show top-dose activation, most hits filed as activators. hit rate 0.064% among 350,000. alpha7betagal myoblasts, beta-gal FDG fluorescence, 48 h. AID 624291;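 note: potency is the fitted concentration of half-maximal effect; 100% = response of the positive control SU9516; nearly all actives have a fitted effect of over 60% in size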
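alpha7betagal+/- myoblasts (passage 13, 250/well) treated 48 h at 37C with compounds at 1:260 dilution of DMSO stock. Lysed, then beta-galactosidase activity read as FDG fluorescence (ex 480/em 540) after 30 min, with pre-read for autofluorescence.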
D3 antag – blocks the human D3 dopamine receptor; D3R cells, DiscoveRx beta-arrestin luminescence, antagonist mode; hits give low values; hit rate 2.5% among 360,000; max response, negative = inhibition, %; AID 652054; P35462; in the data active = max response below about -50%; inconclusive = no clear call, values can overlap the other calls; note: % is set by controls: 0 for no effect and ±100 for the full control effect
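Cells plated overnight at 1500 cells/well, then exposed to library compounds with dopamine controls for 90 minutes at 37 degrees C. DiscoveRx reagent added for 30–60 minutes at room temperature; luminescence read, quantitative HTS format.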
B2AR arrestin – recruits beta-arrestin to the human beta2-adrenergic receptor. P07550. beta-arrestin recruitment to beta2AR, cell-based reporter. Potency, µM (top dose mostly 46.1 µM), without a hit: at the highest dose activation, actives largely listed as activators. hit rate 0.02% among 330,000;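 note: potency is the fitted concentration of half-maximal effect; 0% = DMSO controls and full agonism = EC100 isoproterenol or metaproterenol; nearly all actives have a fitted effect of over 65% in size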
An asterisk follows results filed as active; [ ] = another dose, or the depositor's remark. Unless noted, calls come from the whole dose curve; as a rule, active = well fitted curve in the direction sought with a large enough effect; inconclusive = small, poorly fitted or top-dose-only effect, or another doubt; inactive = no such curve, though single readings can be large; an effect the other way counts as inactive or inconclusive.

For O=C(NCC1CCN(Cc2ccc(F)cc2)CC1)c1cc2ccc3cccnc3c2[nH]1 the results were D3 ag -19.7 and mIDH1 inhibitor -14.9%.
For C=CCN=c1scc(-c2ccc(F)cc2)n1/N=C/c1ccccn1 the results were D3 ag 16.7, mIDH1 inhibitor 3.9%, Integrin act MD -54.3%, D3 antag 4.0 and B2AR arrestin -0.6%.
COc1ccc(NC(=O)N(C)C[C@H]2Oc3ccc(NS(=O)(=O)c4cccs4)cc3C(=O)N([C@@H](C)CO)C[C@@H]2C)cc1 was read as D3 ag 3.3, mIDH1 inhibitor -4.9%, Integrin act MD 7.2%, D3 antag -11.7 and B2AR arrestin -0.7%.
For Cc1cccc(C(=O)Nc2ccc(C(=O)OCc3cc(=O)n4c(C)csc4n3)cc2)c1 the results were D3 ag -18.5 and mIDH1 inhibitor -9.6%.
Screening O=C(Nc1ccccc1)c1ccc(CN2CCc3ccccc3C2)cc1 returned D3 ag -4.5, mIDH1 inhibitor -12.3%, Integrin act MD -1.3%, D3 antag inconclusive and B2AR arrestin 0.1%.
O=c1[nH]ncc2c3ccccc3n(Cc3ccccc3F)c12 was read as D3 ag -9.0, mIDH1 inhibitor 8.4%, Integrin act MD -10.6%, D3 antag -59.9* and B2AR arrestin -0.5%.
Cc1ccc([N+](=O)[O-])c(OCCn2cnc3ccccc32)c1 was read as D3 ag -17.5, mIDH1 inhibitor -0.8%, Integrin act MD 4.0%, D3 antag -17.5 and B2AR arrestin -0.1%.
Screening CCOC(=O)c1c(-c2ccccc2)csc1NC(=O)c1cccc(N2C(=O)CCC2=O)c1 returned D3 ag 61.7*, mIDH1 inhibitor 1.7%, Integrin act MD -2.9%, D3 antag 43.7 and B2AR arrestin 0.3%.
For CC(C)n1nc(-c2cc3cc(O)ccc3[nH]2)c2c(N)ncnc21 the results were D3 ag -12.0.
Screening CCCCOc1ccccc1N1CCN(CCCN2C(=O)C3CCCN3C2=O)CC1 (configuration not stated) returned D3 ag -17.5, mIDH1 inhibitor -2.8%, Integrin act MD 0.0%, D3 antag -87.2* and B2AR arrestin -0.1%.
Screening COC1=CC(=O)c2c(ccc3ncnc(N)c23)C1=O returned D3 ag -11.7, mIDH1 inhibitor 21.9%, Integrin act MD -59.6% and D3 antag -64.5*.
Screening O=C(NCc1ccco1)c1ccc2c(c1)N(Cc1cccc(Cl)c1)C(=O)c1ccccc1S2=O (configuration not stated) returned D3 ag 59.2* and mIDH1 inhibitor 3.9%.
`O=C(O)c1c(-c2ccccc2)cnc2ccccc12` gave D3 ag 1.5, mIDH1 inhibitor 15.8%, Integrin act MD -2.2% and D3 antag 16.0.
`Cc1ccc2oc(=O)cc(CN3CCN(C/C=C/c4ccccc4)CC3)c2c1` gave D3 ag -12.0, mIDH1 inhibitor 4.8%, Integrin act MD 11.5%, D3 antag -60.2* and B2AR arrestin 0.5%.
Screening OC(COc1ccc(F)cc1)CN1CCN(c2ccccc2F)CC1 (configuration not stated) returned D3 ag -8.6, mIDH1 inhibitor 3.2%, Integrin act MD 25.9%, D3 antag -18.0 and B2AR arrestin 0.3%.
`O=S(=O)(NCCCN1CCN(c2ccccc2F)CC1)c1cccc2cccnc12` gave D3 ag 5.3, mIDH1 inhibitor -12.0%, Integrin act MD 24.9%, D3 antag -96.4* and B2AR arrestin -1.0%.
For O=c1c(-c2ccc(O)cc2)coc2cc(O)cc(O)c12 the results were D3 ag -10.0, mIDH1 inhibitor -3.4%, Integrin act MD -11.2%, D3 antag 3.4 and B2AR arrestin 0.3%.
Screening CCCCN1C2CCCC1CC(NC(=O)c1ccccc1Cl)C2 (configuration not stated) returned D3 ag -9.8, mIDH1 inhibitor -2.4%, Integrin act MD -18.3%, D3 antag 11.4 and B2AR arrestin 0.5%.
For COc1ccc(F)cc1C(=O)C1CCCN(Cc2cn(C)c3ccccc23)C1 (configuration not stated) the results were D3 ag -8.3, mIDH1 inhibitor -4.5%, Integrin act MD -53.8%, D3 antag -91.7* and B2AR arrestin -0.4%.
For Cc1n[nH]c(C)c1Sc1ccccc1N=Cc1cc(Cl)cc([N+](=O)[O-])c1O the results were D3 ag -15.3, mIDH1 inhibitor 4.9%, Integrin act MD 26.6%, D3 antag -131.2* and B2AR arrestin 0.1%.
`O=C(C1CCN(S(=O)(=O)c2cccc3cccnc23)CC1)N1CCn2c1nc1ccccc12` gave D3 ag -40.5, mIDH1 inhibitor -1.3%, Integrin act MD -59.9%, D3 antag -184.4* and B2AR arrestin 0.1%.
`CCc1ccc(CNCc2cccs2)cc1` gave D3 ag -3.7, mIDH1 inhibitor 2.6%, Integrin act MD 24.1%, D3 antag 4.7 and B2AR arrestin -0.3%.
For COc1ccc(OC)c(NC(=O)CCN2CCN(c3ccccc3F)CC2)c1 the results were D3 ag 64.2*, mIDH1 inhibitor -0.8%, Integrin act MD 1.8%, D3 antag 1.5 and B2AR arrestin 0.5%.
`O=C(NCc1ccccn1)c1cccc(NS(=O)(=O)c2cccc(Cl)c2)c1` gave D3 ag 4.2, mIDH1 inhibitor 1.9%, Integrin act MD 9.9%, D3 antag 0.0 and B2AR arrestin 2.8%.
For CCc1ccc(C2C(C(C)=O)=C(C(=O)OC)Nc3nnnn32)cc1 (configuration not stated) the results were D3 ag -4.9, mIDH1 inhibitor -8.9%, Integrin act MD 13.4%, D3 antag -56.8* and B2AR arrestin 0.4%.
Oc1c(Br)cc(Br)cc1/C=N/n1c(-c2ccccc2)n[nH]c1=S was read as D3 ag -3.6, mIDH1 inhibitor -2.7%, Integrin act MD -13.7%, D3 antag -51.1* and B2AR arrestin -0.1%.
For COc1ccc(-c2ccc3oc(-c4ccsc4)c(-c4ccc(OC)cc4)c3c2)cc1 the results were D3 ag -7.7, mIDH1 inhibitor -3.7%, Integrin act MD 0.0% and D3 antag 5.7.
Screening CCOC(=O)c1c(NC(=O)CSc2nnc3c(n2)[nH]c2ccccc23)sc2c1CCN(C)C2 returned D3 ag 1.1, mIDH1 inhibitor 1.6%, Integrin act MD -53.9% and D3 antag -60.2*.
CC1CCc2sc(C(=O)NN=C3CCC(c4ccccc4)CC3)cc2C1 (configuration not stated) was read as D3 ag -5.4, mIDH1 inhibitor 0.3%, Integrin act MD 10.6%, D3 antag -1.3 and B2AR arrestin -0.9%.
For COc1nccnc1NS(=O)(=O)c1ccc(NC(=S)NC(=O)/C=C/c2ccccc2)cc1 the results were D3 ag -9.8, mIDH1 inhibitor 1.3%, Integrin act MD 25.7%, D3 antag -62.5* and B2AR arrestin 0.0%.
